Compounds with a hit are over-represented: about 3.3% of the library has one in this group of screens.
PI5P4Ka inh: qHTS for Inhibitors of phosphatidylinositol 5-phosphate 4-kinase (PI5P4K). Phosphatidylinositol 5-phosphate 4-kinase type-2 alpha (Homo sapiens), P48426. PI5P4Kalpha enzyme, ADP-Glo luminescence, 60 min; hits give low values. max response, %. hit rate 1.2% among 330,000. AID 652105, 2013; active = max response of -50% or lower; inconclusive = between -30% and -50%; inactive = -30% or higher; also: value at the top dose of about 77 µM; % is scaled to controls: 0 for no effect and ±100 for the full control effect
Target sequence (P48426 whole entry, looked up): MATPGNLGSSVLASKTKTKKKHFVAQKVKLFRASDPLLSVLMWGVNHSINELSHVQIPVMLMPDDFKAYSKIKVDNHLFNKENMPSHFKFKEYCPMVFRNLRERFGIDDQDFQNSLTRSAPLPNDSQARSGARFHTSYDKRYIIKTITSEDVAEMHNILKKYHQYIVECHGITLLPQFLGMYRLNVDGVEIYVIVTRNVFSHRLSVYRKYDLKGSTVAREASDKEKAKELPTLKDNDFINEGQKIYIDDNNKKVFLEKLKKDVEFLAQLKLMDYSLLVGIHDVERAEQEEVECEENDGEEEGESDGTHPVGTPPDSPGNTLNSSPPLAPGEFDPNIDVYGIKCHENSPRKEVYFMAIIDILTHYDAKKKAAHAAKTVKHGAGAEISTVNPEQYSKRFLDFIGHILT
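ADP-Glo luminescence end-point read after a 60 min room-temperature kinase reaction of PI5P4Kalpha plus substrate, initiated with ATP at 5 microM final. Buffer: 0.038 M HEPES pH 7.4, EGTA, 0.1% CHAPS, 5% DMSO.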
USP1-UAF1 inh: Inhibitors of USP1/UAF1: Primary Screen. recombinant USP1/UAF1, Ub-Rhodamine cleavage fluorescence. hit rate 0.23% among 390,000. Ubiquitin carboxyl-terminal hydrolase 1 (Homo sapiens), O94782. Potency, µM (titrated, usually from 57.1 µM), inactives show at the highest dose activity change, negative = inhibition, hits mostly inhibitors; also: potency is read from the fitted curve at half-maximal effect; % is scaled to controls: 0 for no effect and ±100 for the full control effect; nearly all actives have a fitted effect of over 60% in size
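1 nM enzyme complex + cpd, 15 min RT; start with Ub-Rho 150nM final; kinetic fluorescence ex 480/em 540, 6 reads q60 s. Buffer 50mM HEPES pH 7.8, 0.5mM EDTA, 0.1 mg/ml BSA, 1mM TCEP, 0.01% Tween-20.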
PLK1 PBD inh: qHTS for Inhibitors of PLK1-PDB (polo-like kinase 1 - polo-box domain): Primary Screen. Serine/threonine-protein kinase PLK1 (Homo sapiens), P53350. Plk1 PBD binding of FITC phosphopeptide, fluorescence polarization. Potency, µM, for inactives: max response, negative = inhibition, most hits filed as inhibitors. hit rate 2.8% among 360,000. AID 720504, 2013; also: potency is read from the fitted curve at half-maximal effect; series mostly up to about 57 µM; % is scaled to controls: 0 for no effect and ±100 for the full control effect; nearly all actives have a fitted effect of over 65% in size
WRN helicase inh-1: qHTS for Inhibitors of WRN Helicase. Bifunctional 3'-5' exonuclease/ATP-dependent helicase WRN (Homo sapiens), Q14191. Potency, µM (highest dose often 114 µM), inactives show at the highest dose activity change, negative = inhibition, usual class: inhibitors. WRN helicase unwinding, fluorescent forked duplex, kinetic. AID 651768, 2012. hit rate 0.46% among 360,000; also: potency is read from the fitted curve at half-maximal effect; % is scaled to controls: 0 for no effect and ±100 for the full control effect; nearly all actives have a fitted effect of over 55% in size
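Kinetic red-fluorescence monitoring (525/598 nm) tracks WRN helicase activity after 100 nM fluorophore-quencher forked duplex and 2 mM ATP are added to 20 nM enzyme pretreated 15 min at room temperature with compound.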
USP2a block: qHTS Assay for Inhibitors of Ubiquitin-specific Protease USP2a Using CHOP2 as the Reporter | Ubiquitin carboxyl-terminal hydrolase 2 (Homo sapiens), O75604 | USP2 core, Ub-CHOP2 coupled fluorogenic reporter, 485/531 | Potency, µM (titrated, usually from 38.3 µM), without a hit: at the highest dose activity change, negative = inhibition, usual class: inhibitors | hit rate 0.01% among 330,000;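 also: potency is read from the fitted curve at half-maximal effect; plate controls were DMSO wells for no effect and full inhibition by NEM control for full effect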
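Deubiquitinase activity read as fluorescence (485/531 nm) after Ub-CHOP2 cleavage activates the enterokinase reporter on its substrate; USP2 core 10nM, Ub-CHOP2 and substrate 25nM each, 30min compound preincubation then 60min RT; data normalized to NEM, curves fitted.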
WRN helicase inh-2: qHTS for Inhibitors of WRN Helicase: Confirmatory Assay for Cherry-picked Compounds | WRN helicase DNA unwinding, fluorescence kinetic | hit rate 63% among 610 | shares compounds with WRN helicase inh-1 | Potency, µM (titrated, usually from 57.1 µM), for inactives: top-dose activity, negative = inhibition, hits mostly inhibitors; also: potency is read from the fitted curve at half-maximal effect; nearly all actives have a fitted effect of over 65% in size
TO displacement: qHTS for Inhibitors of WRN Helicase: Thiazole Orange DNA Binding Counterscreen | shares compounds with WRN helicase inh-1 | thiazole orange DNA binding displacement, fluorescence | Potency, µM (titrated, usually from 57.1 µM), inactives show at the highest dose activity change, negative = inhibition, usual class: inhibitors | hit rate 10% among 610 | AID 720499, 2013;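 also: drop in dye fluorescence marks compound binding to DNA; potency is read from the fitted curve at half-maximal effect; % is scaled to controls: 0 for no effect and ±100 for the full control effect; nearly all actives have a fitted effect of over 60% in size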
BLM counter: qHTS for Inhibitors of WRN Helicase: BLM Helicase Counterscreen for WRN Inhibitors. shares compounds with WRN helicase inh-1. Recombinant BLM helicase DNA unwinding, red fluorescence. Potency, µM (titrated, usually from 57.1 µM), inactives show top-dose activity change, negative = inhibition, usual class: inhibitors. hit rate 60% among 610; also: potency is read from the fitted curve at half-maximal effect; nearly all actives have a fitted effect of over 60% in size
Numbers without * were called inactive; [ ] = another dose, or the depositor's remark. Unless noted, calls follow the shape of the dose curve; as a rule, active = well fitted curve in the direction sought with a large enough effect; inconclusive = small, poorly fitted or top-dose-only effect, or another doubt; inactive = no such curve, though single readings can be large; an effect the other way counts as inactive or inconclusive.

Results for CCn1c(CC(=O)Nc2ccccc2OC)nnc1SCC(=O)Nc1ccccc1F ?
PI5P4Ka inh: 0; USP1-UAF1 inh: -13%; PLK1 PBD inh: 6%; WRN helicase inh-1: -1%[57.1 µM]; USP2a block: -5%

Results for Cc1cc(C(=O)NC(Cc2c[nH]c3ccccc23)C(=O)O)c(C)o1 (stereo unspecified) ?
PI5P4Ka inh: -4; USP1-UAF1 inh: -18%; PLK1 PBD inh: 0%; WRN helicase inh-1: 1%; USP2a block: 3%

How did CC1=C(C(=O)c2ccccc2)C(c2ccc(O)cc2)NC(=S)N1 (stereo unspecified) do in these assays?
PI5P4Ka inh: -4; USP1-UAF1 inh: -9%; PLK1 PBD inh: -3%; WRN helicase inh-1: -2%; USP2a block: -1%

How did C=CCn1c(SCC(=O)c2ccc(O)c(O)c2)nnc1-c1ccc(OC)cc1 do in these assays?
PI5P4Ka inh: -51*; USP1-UAF1 inh: 0%; PLK1 PBD inh: -18%; WRN helicase inh-1: 28µM*; USP2a block: -2%; WRN helicase inh-2: 17µM*; TO displacement: -4%; BLM counter: inconclusive

How did Cc1cccc(N2CCN(C(=O)Cn3ncc4c3-c3cc(C)ccc3OC4)CC2C)c1 (stereo unspecified) do in these assays?
USP1-UAF1 inh: -9%

What do the screens show for `Cc1ccc(C)c(NC(=S)c2nc3ccccc3s2)c1`?
PI5P4Ka inh: 13; USP1-UAF1 inh: -19%; PLK1 PBD inh: 8.4µM*; WRN helicase inh-1: -3%; USP2a block: -3%

How did CCc1cc(C(=O)N=Nc2c(O)[nH]c3ccc([N+](=O)[O-])cc23)c2ccccc2n1 do in these assays?
PI5P4Ka inh: -3; USP1-UAF1 inh: -1%; PLK1 PBD inh: inconclusive; WRN helicase inh-1: inconclusive; USP2a block: inconclusive; WRN helicase inh-2: 19µM*; TO displacement: 15µM*; BLM counter: 17µM*

How did NNC(=O)CNC(=O)CNS(=O)(=O)c1ccccc1 do in these assays?
PI5P4Ka inh: 10; USP1-UAF1 inh: -10%; PLK1 PBD inh: -11%; WRN helicase inh-1: 2%[57.1 µM]; USP2a block: 5%

What do the screens show for `Cc1cccc(-n2c(C)cc(C(=O)C(=O)Nc3ccccc3F)c2C)c1C`?
USP1-UAF1 inh: -2%

How did Oc1ccc(C2=Nn3c(nnc3-c3ccco3)SC2)cc1O do in these assays?
PI5P4Ka inh: inconclusive; USP1-UAF1 inh: 0%; PLK1 PBD inh: inconclusive; WRN helicase inh-1: 11µM*; USP2a block: 0%; WRN helicase inh-2: 15µM*; TO displacement: -24%; BLM counter: 17µM*

Results for O=[N+]([O-])c1cc2c(c3cccnc13)COCO2 ?
PI5P4Ka inh: -56*; USP1-UAF1 inh: -8%; PLK1 PBD inh: -15%; WRN helicase inh-1: inconclusive; WRN helicase inh-2: inconclusive; TO displacement: -29%; BLM counter: 15µM*

Results for O=C(O)Cc1ccc(N=Nc2c(O)c(C(=O)O)cc3ccccc23)cc1 ?
PI5P4Ka inh: -73*; USP1-UAF1 inh: -26%; PLK1 PBD inh: inconclusive; WRN helicase inh-1: 25µM*; USP2a block: 0%; WRN helicase inh-2: 19µM*; TO displacement: inconclusive; BLM counter: 17µM*

Results for COc1ccc(OC)c(NC(=O)CSc2ccnc(=O)[nH]2)c1 ?
USP1-UAF1 inh: -23%

How did O=C(Nc1cc2c(oc1=O)CCCC2=O)c1ccc(Cl)cc1 do in these assays?
USP1-UAF1 inh: -6%; PLK1 PBD inh: inconclusive; WRN helicase inh-1: 13µM*; USP2a block: 3%; WRN helicase inh-2: 19µM*; TO displacement: 0%; BLM counter: 7.6µM*

What do the screens show for `CCN(CC)c1ccc(/C=C2\C(=O)c3ccc(C(=O)O)cc3C2=O)cc1`?
PI5P4Ka inh: -70*; USP1-UAF1 inh: 14µM*; PLK1 PBD inh: 6%; WRN helicase inh-1: 40µM*; USP2a block: 13%; WRN helicase inh-2: 22µM*; TO displacement: 124%; BLM counter: inconclusive

How did CCc1ccc(Nc2nc(-c3cc4cccc(OC)c4oc3=O)c(CC)s2)cc1 do in these assays?
USP1-UAF1 inh: -26%

Results for CC1(c2ccccc2)CC(C)(C)N(C(=O)c2cccc(Cl)c2)c2ccccc21 (stereo unspecified) ?
USP1-UAF1 inh: -21%

What do the screens show for `O=C(O)c1ccc(-n2cccc2/C=N\NC(=O)c2cc3cc(Br)ccc3o2)cc1`?
PI5P4Ka inh: -93*; USP1-UAF1 inh: -17%; PLK1 PBD inh: 21µM*; WRN helicase inh-1: 40µM*; USP2a block: 7%; WRN helicase inh-2: 15µM*; TO displacement: -19%; BLM counter: 5.4µM*

How did CC(=O)N1CCc2cc(CNS(=O)(=O)c3ccc(Cl)s3)ccc21 do in these assays?
USP1-UAF1 inh: 1%

Results for COc1ccc(CNC(=O)c2cc(C3CC3)nc3c2cnn3C(C)C)cc1 ?
PI5P4Ka inh: 1; USP1-UAF1 inh: -6%; PLK1 PBD inh: 10%; WRN helicase inh-1: -4%; USP2a block: -6%

Results for C=CCN1C(=O)/C(=C2/Sc3ccccc3N2CCCS(=O)(=O)O)SC1=S ?
PI5P4Ka inh: inconclusive; USP1-UAF1 inh: -11%; PLK1 PBD inh: 11µM*; WRN helicase inh-1: inconclusive; USP2a block: 2%; WRN helicase inh-2: 22µM*; TO displacement: -5%; BLM counter: 22µM*

Results for COc1ccc(Nc2nc(N)c3cc(OC)c(OC)cc3n2)cc1 ?
USP1-UAF1 inh: 2%; WRN helicase inh-2: 22µM*; TO displacement: inconclusive; BLM counter: 22µM*

Results for Nc1nc(SCC(=O)N2CCc3ccccc32)[nH]c(=O)c1-c1ccccc1 ?
USP1-UAF1 inh: -13%; PLK1 PBD inh: -11%; WRN helicase inh-1: -6%; USP2a block: -5%

Results for Cc1ccc2nc(NC(=O)c3cc(-c4ccco4)nc4ccccc34)sc2c1 ?
PI5P4Ka inh: -4; USP1-UAF1 inh: -8%; PLK1 PBD inh: -10%; WRN helicase inh-1: -26%; USP2a block: 0%

What do the screens show for `CCOC(=O)N=S(N)(=O)c1ccccc1` (stereo unspecified)?
USP1-UAF1 inh: -5%; PLK1 PBD inh: -5%; WRN helicase inh-1: 8%

Results for Cc1ccc(-n2cnc3cc(C(=O)NCc4ccc(F)cc4)ccc32)c(C)c1 ?
USP1-UAF1 inh: -8%

How did COc1ccc(CN2CC(=O)N(c3ccc(C)c(C)c3)C2=S)cc1OC do in these assays?
PI5P4Ka inh: -87*; USP1-UAF1 inh: -8%; PLK1 PBD inh: -15%; WRN helicase inh-1: inconclusive; USP2a block: 1%; WRN helicase inh-2: -8%; TO displacement: -4%; BLM counter: -4%
